Assay [1] deals with Retinoic acid receptor alpha (Homo sapiens) (UniProt P10276). The experiment in a line: ATG_DR5_RAR_CIS: Attagene CIS-FACTORIAL HepG2 Assay for human Retinoic Acid Receptor Alpha (RARE), DR5 submotif (AID 2282934; active means hit-call score of the fitted dose curve at least 0.9, where 1 is the maximum; inactive means score below 0.9). Conditions: HepG2 Attagene cis-factorial RARE DR5 reporter, mRNA; actives raise or lower the signal. Put shortly: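 HepG2 cells transiently transfected with multiplexed reporter units under cis (DR5 RARE) promoters, so endogenous transcription factor activity is measured. After 24 h compound exposure, reporter mRNA is quantified by RT-PCR with fluorescent labelling and capillary electrophoresis; bidirectional fitting versus DMSO.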

Assay [2] concerns the target Bile acid receptor (Homo sapiens) (UniProt Q96RI1). The experiment in a line: ATG_IR1_CIS: Attagene CIS-FACTORIAL HepG2 Assay for human Nuclear Receptor Subfamily 1 Group H Member 4 (NR1H4), IR1 submotif (AID 2282946; active means hit-call score of the fitted dose curve at least 0.9, where 1 is the maximum; inactive means score below 0.9). Conditions: IR1 reporter transcription, actives raise or lower the signal. The gist of the method: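 Readout: reporter transcript levels by RT-PCR with fluorescent capillary electrophoresis, from HepG2 cells transiently transfected with multiplexed cis-regulated reporters and dosed 24 h. Gain- or loss-of-signal fitted versus DMSO negative control.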

The nature of assay [3]: ATG_PPRE_CIS: Attagene CIS-FACTORIAL HepG2 Assay for human Peroxisome Proliferator-activated Response Element (PPRE) (AID 2282958; active means hit-call score of the fitted dose curve at least 0.9, where 1 is the maximum; inactive means score below 0.9). Conditions: HepG2 PPRE cis-element reporter, Attagene transcription factor profiling; actives raise or lower the signal. Put shortly:
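Cells are first transfected transiently with the multiplexed reporter library, then dosed for 24 h. Total RNA is reverse-transcribed, amplified, fluorescently end-labeled and HpaI-cut before capillary electrophoresis; activity is fitted bidirectionally against DMSO controls.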

In assay [4] the target is human Peroxisome Proliferator-activated Receptor delta (PPARd), PPARD (gene 5467) (UniProt Q03181). Description: ATG_PPARd_TRANS: Attagene TRANS-FACTORIAL HepG2 Assay for human Peroxisome Proliferator-activated Receptor delta (PPARd) (AID 2283002). The gist of the method:
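HepG2 cells transiently transfected with multiplexed GAL4-UAS reporter units and exogenous chimeric NR-Gal4 proteins; 24 h compound exposure. Reporter mRNA measured by RT-PCR, 6-FAM labelling, HpaI digestion and capillary electrophoresis; gain of signal versus DMSO.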

The target in assay [5] is human RAR-related Orphan Receptor beta (RORb), RORB (gene 6096) (UniProt Q92753). Description: ATG_RORb_TRANS: Attagene TRANS-FACTORIAL HepG2 Assay for human RAR-related Orphan Receptor beta (RORb) (AID 2283010). The gist of the method:
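HepG2, transient MRTU transfection (GAL4-UAS reporters, exogenous NR-Gal4 chimeras); 24 h compound exposure; total RNA → RT-PCR → 6-FAM primer extension → HpaI digest → CE fluorescence. Positive direction vs DMSO baseline.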

Assay [6] deals with human RAR-related Orphan Receptor gamma (RORg), RORC (gene 6097) (UniProt P51449). The experiment in a line: ATG_RORg_TRANS: Attagene TRANS-FACTORIAL HepG2 Assay for human RAR-related Orphan Receptor gamma (RORg) (AID 2283011). Put shortly:
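Transient MRTU transfection of HepG2 (TRANS format, exogenous NR-Gal4 chimera). 24 h dosing. Total RNA → oligo(dT) RT → PCR → 6-FAM labelling → HpaI cut → CE. Gain vs DMSO.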

Assay [7] concerns the target Retinoic acid receptor RXR-alpha (Homo sapiens) (UniProt P19793). The experiment in a line: ATG_RXRa_TRANS: Attagene TRANS-FACTORIAL HepG2 Assay for human Retinoid X Receptor alpha (RXRa) (AID 2283012). Put shortly:
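Read-out: fluorescent reporter-transcript fragments quantified by capillary electrophoresis after RT-PCR. Transiently transfected HepG2 cells carrying GAL4-UAS reporters and NR-GAL4 chimeras were exposed to chemical for 24 h; activity scored as increase over DMSO.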

The target of assay [8] is Nuclear receptor subfamily 1 group I member 3 (Homo sapiens) (UniProt Q14994). The experiment in a line: ATG_CAR_TRANS: Attagene TRANS-FACTORIAL HepG2 Assay for human Constitutive Androstane Receptor (CAR) (AID 2282969).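 Further: activators raise reporter mRNA above DMSO so AC50 marks induction.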 Conditions: HepG2 Attagene TRANS-FACTORIAL CAR reporter. Put shortly: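 Steps: transient transfection of HepG2 with multiple GAL4-UAS reporter units; 24 h compound incubation; RNA isolation, RT-PCR, 6-FAM primer extension, HpaI digest; capillary electrophoresis. Gain-of-signal relative to DMSO negative control.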

Assay [9] addresses Oxysterols receptor LXR-alpha (Homo sapiens) (UniProt Q13133). Description: ATG_LXRa_TRANS: Attagene TRANS-FACTORIAL HepG2 Assay for human Liver X Receptor alpha (LXRa) (AID 2282980). Conditions: HepG2 Attagene TRANS reporter, LXRa transactivation. The gist of the method: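 Read-out: reporter transcript levels by RT-PCR plus capillary electrophoresis, fluorescence intensity. Transiently transfected HepG2, exogenous NR-GAL4 chimera, GAL4-UAS reporters; 24 h compound exposure. Activity = increase over DMSO negative control.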

Assay [10] in a line: CCTE_Harrill_HTTr_Viability_MCF7: CCTE's 6-hour Cell Viability Assessment for the High-Throughput Transcriptomics (HTTr) Platform, in MCF-7 cells cultured in DMEM + 10% fetal bovine serum, Harrill Lab (AID 2284010; active means hit-call score of the fitted dose curve at least 0.9, where 1 is the maximum; inactive means score below 0.9). Put shortly: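 PI exclusion, high-content imaging; 8-pt dilution series, 6 h exposure; bidirectional fit vs DMSO (neg. ctrl/baseline); gain of signal = loss of membrane integrity.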

Assay [11] in a line: CCTE_Harrill_HTTr_Apoptosis_MCF7: CCTE's 6-hour Apoptosis Assessment for the High-Throughput Transcriptomics (HTTr) Platform, in MCF-7 cells cultured in DMEM + 10% fetal bovine serum, Harrill Lab (AID 2284011; active means hit-call score of the fitted dose curve at least 0.9, where 1 is the maximum; inactive means score below 0.9). Put shortly: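 Read-out: CellEvent Caspase 3/7 Green signal by high content imaging, gain-of-signal indicating apoptosis. MCF-7 cells, DMEM + 10% FBS, eight-point dilution series, 6 h exposure. Curves fitted bidirectionally relative to DMSO negative control.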

Assay [12] has as its target Glucocorticoid receptor (Homo sapiens) (UniProt P04150). The experiment in a line: ATG_GR_TRANS: Attagene TRANS-FACTORIAL HepG2 Assay for human Glucocorticoid Receptor (GR) (AID 2282978).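 Further: activators score as hits since higher reporter transcript over DMSO is fitted.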 Conditions: HepG2 Attagene TRANS GR reporter, mRNA transcription. The gist of the method: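 In this trans-factorial format, exogenous NR-GAL4 chimeric proteins in transfected HepG2 cells regulate GAL4-UAS reporter transcription. After 24 h treatment, reporter mRNA induction relative to DMSO is read by RT-PCR and capillary electrophoresis.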

The target of assay [13] is Nuclear receptor subfamily 4 group A member 2 (Homo sapiens) (UniProt P43354). The experiment in a line: ATG_NURR1_TRANS: Attagene TRANS-FACTORIAL HepG2 Assay for human Nuclear Receptor Related Protein 1 (NURR1) (AID 2282985). Conditions: HepG2 Attagene TRANS reporter, mRNA readout. Put shortly: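 Chimeric NR-Gal4 proteins were expressed in human HepG2 cells bearing GAL4-UAS reporter units, and induced reporter mRNA was quantified 24 h post-dosing by RT-PCR and capillary electrophoresis.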

Assay [14] concerns the target Nuclear receptor subfamily 1 group I member 2 (Homo sapiens) (UniProt O75469). The experiment in a line: ATG_PXR_TRANS: Attagene TRANS-FACTORIAL HepG2 Assay for human Pregnane X Receptor (PXR) (AID 2283008). The gist of the method:
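Multiplexed TRANS reporter panel in HepG2; this component tracks PXR-Gal4-driven reporter mRNA after 24 h dosing, measured by RT-PCR with capillary electrophoresis fluorescence, fitted against DMSO.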

Assay [15] is described as follows: ATG_XTT_Cytotoxicity: Cytotoxicity Assessment in the Attagene TRANS-FACTORIAL HepG2 Assay (AID 2283584).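 On AC50: cells exposed to compound for 24 h before reading.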 Put shortly: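 XTT readout of cell number in transfected HepG2 cells, 24 h post-dosing; DMSO serves as negative control and baseline, with activity taken as loss of viability signal.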
The nature of assay [16]: ATG_NF_kB_CIS: Attagene CIS-FACTORIAL HepG2 Assay for human Nuclear Factor Kappa B (NF-kB) (AID 2282991; active means hit-call score of the fitted dose curve at least 0.9, where 1 is the maximum; inactive means score below 0.9). Conditions: HepG2 Attagene cis-factorial NF-kB reporter mRNA; actives raise or lower the signal. The gist of the method:
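Endogenous transcription factor activity in HepG2 was captured via cis-regulated reporter constructs; after 24 h dosing, reporter mRNA was reverse-transcribed, amplified, fluorescently labelled and sized by capillary electrophoresis, with activity fitted bidirectionally relative to DMSO.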

The target of assay [17] is human Vitamin D Receptor (VDR), VDR (gene 7421) (UniProt P11473). The experiment in a line: ATG_VDR_TRANS: Attagene TRANS-FACTORIAL HepG2 Assay for human Vitamin D Receptor (VDR) (AID 2283022). The gist of the method:
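RT-PCR/capillary electrophoresis read-out of reporter mRNA induction in transiently transfected HepG2; 24 h dosing; chimeric NR-Gal4 (TRANS format); gain-of-signal fit against DMSO baseline.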

Assay [18] concerns the target human Peroxisome Proliferator-activated Receptor alpha (PPARa), PPARA (gene 5465) (UniProt Q07869). Description: ATG_PPARa_TRANS: Attagene TRANS-FACTORIAL HepG2 Assay for human Peroxisome Proliferator-activated Receptor alpha (PPARa) (AID 2283001).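 Further: potency for gain of reporter signal over DMSO so agonist or activator.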 The gist of the method:
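Exposure: 24 h, transiently transfected HepG2 cells. Endpoint: GAL4-UAS reporter mRNA, RT-PCR with capillary electrophoresis fluorescence. Baseline: DMSO; increases fitted.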

Assay [19] is described as follows: ATG_M_19_TRANS: Attagene TRANS-FACTORIAL HepG2 Assay for M19 Transcription Factor (Internal Marker) (AID 2282974). Conditions: HepG2 Attagene TRANS-FACTORIAL M19 internal marker reporter. Put shortly:
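Cells: human HepG2, transiently transfected with multiplexed reporter transcription units. Exposure: 24 h. Detection: RT-PCR of reporter mRNA with capillary electrophoresis. Analysis: gain-of-signal vs DMSO.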

Assay [20] can be described thus: TOX21_p53_BLA_p3_viability: Viability Assessment in the Tox21 HCT-116 p53 Agonism Beta-lactamase Assay, Phase 3 (AID 2283593).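 Further: cells exposed to compound for 16 h before reading.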 Put shortly: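 HCT-116 cells (4000/well) rested 5 h at 37C, then got DMSO compounds by pin tool (217-fold dilution) for 16 h at 37C, 5% CO2. After the bla read, CellTiter-Glo was added and luminescence read at 30 min, room temperature.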

This passage reports outcome and AC50 results from PubChem BioAssay (EPA / NIEHS).

The structures appear in SMILES notation. Results filed as inconclusive are left out. Calls of active or inactive are those of the source. How the source made its calls, unless noted: active means hit-call score of the fitted dose curve at least 0.9, where 1 is the maximum; inconclusive means response in the unintended direction; inactive means score below 0.9.

Chain of Nuclear receptor subfamily 1 group I member 3 (Homo sapiens) (Q14994 whole entry, looked up, the tested form may be a part): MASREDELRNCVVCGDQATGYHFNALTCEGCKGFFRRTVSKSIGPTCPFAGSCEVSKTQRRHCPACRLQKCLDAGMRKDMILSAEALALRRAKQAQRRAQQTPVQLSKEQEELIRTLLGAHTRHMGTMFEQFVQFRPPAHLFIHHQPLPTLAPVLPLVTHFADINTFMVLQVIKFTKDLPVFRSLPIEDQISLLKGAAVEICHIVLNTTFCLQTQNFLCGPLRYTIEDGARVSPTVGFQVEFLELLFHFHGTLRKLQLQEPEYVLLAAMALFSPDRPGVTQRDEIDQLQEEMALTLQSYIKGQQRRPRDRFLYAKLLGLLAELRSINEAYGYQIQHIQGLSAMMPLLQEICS
Chain of human RAR-related Orphan Receptor beta (RORb), RORB (gene 6096) (Q92753 whole entry, looked up, the tested form may be a part): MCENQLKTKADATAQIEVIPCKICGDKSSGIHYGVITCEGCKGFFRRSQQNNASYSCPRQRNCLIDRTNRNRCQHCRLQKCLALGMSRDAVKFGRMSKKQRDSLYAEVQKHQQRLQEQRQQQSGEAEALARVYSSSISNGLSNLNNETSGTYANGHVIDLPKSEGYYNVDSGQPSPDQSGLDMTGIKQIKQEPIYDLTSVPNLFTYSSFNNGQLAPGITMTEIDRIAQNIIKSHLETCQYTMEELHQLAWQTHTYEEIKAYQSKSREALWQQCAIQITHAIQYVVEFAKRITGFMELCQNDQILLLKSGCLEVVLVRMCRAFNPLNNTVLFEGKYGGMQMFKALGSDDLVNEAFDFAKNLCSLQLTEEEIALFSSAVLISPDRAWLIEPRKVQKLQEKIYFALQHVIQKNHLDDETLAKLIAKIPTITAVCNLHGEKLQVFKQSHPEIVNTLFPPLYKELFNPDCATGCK
Chain of Nuclear receptor subfamily 1 group I member 2 (Homo sapiens) (O75469 whole entry, looked up, the tested form may be a part): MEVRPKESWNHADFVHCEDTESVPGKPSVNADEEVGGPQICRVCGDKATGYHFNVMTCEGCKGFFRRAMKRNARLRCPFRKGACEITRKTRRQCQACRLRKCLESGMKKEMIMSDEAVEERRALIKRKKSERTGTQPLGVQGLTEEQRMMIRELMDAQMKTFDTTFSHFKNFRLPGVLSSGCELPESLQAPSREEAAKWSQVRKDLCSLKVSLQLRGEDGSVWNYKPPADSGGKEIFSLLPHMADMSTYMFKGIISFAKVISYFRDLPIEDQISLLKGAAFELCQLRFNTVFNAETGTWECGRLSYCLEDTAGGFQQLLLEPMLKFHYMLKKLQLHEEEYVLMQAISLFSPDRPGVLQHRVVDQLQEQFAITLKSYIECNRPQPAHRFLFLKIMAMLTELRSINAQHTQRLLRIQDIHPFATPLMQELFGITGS
Chain of human Peroxisome Proliferator-activated Receptor delta (PPARd), PPARD (gene 5467) (Q03181 whole entry, looked up, the tested form may be a part): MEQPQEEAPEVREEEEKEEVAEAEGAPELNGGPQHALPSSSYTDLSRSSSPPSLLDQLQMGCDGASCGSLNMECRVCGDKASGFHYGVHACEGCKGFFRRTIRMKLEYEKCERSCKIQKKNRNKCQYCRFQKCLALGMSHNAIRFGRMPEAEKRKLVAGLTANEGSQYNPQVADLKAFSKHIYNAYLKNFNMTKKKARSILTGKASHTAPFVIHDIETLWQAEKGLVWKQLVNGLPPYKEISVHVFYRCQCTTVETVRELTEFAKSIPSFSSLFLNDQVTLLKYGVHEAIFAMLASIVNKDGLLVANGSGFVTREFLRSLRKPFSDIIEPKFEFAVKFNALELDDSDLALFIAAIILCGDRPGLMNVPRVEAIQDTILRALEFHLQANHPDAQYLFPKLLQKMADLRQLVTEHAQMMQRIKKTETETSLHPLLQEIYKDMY
Chain of Oxysterols receptor LXR-alpha (Homo sapiens) (Q13133 whole entry, looked up, the tested form may be a part): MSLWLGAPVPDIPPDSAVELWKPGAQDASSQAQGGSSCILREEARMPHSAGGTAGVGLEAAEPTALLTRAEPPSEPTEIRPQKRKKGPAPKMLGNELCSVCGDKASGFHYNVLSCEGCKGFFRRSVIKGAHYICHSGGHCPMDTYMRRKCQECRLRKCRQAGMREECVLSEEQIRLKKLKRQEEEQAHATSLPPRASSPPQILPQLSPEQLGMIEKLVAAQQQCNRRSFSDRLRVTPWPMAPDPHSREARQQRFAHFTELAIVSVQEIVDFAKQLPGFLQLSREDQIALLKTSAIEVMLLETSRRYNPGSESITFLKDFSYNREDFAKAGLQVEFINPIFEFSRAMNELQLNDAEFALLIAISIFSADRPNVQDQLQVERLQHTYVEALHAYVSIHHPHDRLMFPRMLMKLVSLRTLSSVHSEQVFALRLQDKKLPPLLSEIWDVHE
Chain of Retinoic acid receptor RXR-alpha (Homo sapiens) (P19793 whole entry, looked up, the tested form may be a part): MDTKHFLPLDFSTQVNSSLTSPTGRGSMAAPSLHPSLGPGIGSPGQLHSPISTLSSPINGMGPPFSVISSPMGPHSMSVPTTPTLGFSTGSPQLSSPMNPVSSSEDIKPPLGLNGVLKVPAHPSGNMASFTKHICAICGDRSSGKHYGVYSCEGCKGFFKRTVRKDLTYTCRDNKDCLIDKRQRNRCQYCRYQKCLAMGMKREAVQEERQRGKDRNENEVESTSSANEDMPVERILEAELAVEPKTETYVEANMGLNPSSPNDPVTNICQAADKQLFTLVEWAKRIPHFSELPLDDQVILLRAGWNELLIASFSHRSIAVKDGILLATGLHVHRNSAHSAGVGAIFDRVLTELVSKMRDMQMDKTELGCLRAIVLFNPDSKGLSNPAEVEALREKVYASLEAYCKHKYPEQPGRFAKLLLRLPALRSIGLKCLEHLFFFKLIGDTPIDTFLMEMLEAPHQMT
Chain of Nuclear receptor subfamily 4 group A member 2 (Homo sapiens) (P43354 whole entry, looked up, the tested form may be a part): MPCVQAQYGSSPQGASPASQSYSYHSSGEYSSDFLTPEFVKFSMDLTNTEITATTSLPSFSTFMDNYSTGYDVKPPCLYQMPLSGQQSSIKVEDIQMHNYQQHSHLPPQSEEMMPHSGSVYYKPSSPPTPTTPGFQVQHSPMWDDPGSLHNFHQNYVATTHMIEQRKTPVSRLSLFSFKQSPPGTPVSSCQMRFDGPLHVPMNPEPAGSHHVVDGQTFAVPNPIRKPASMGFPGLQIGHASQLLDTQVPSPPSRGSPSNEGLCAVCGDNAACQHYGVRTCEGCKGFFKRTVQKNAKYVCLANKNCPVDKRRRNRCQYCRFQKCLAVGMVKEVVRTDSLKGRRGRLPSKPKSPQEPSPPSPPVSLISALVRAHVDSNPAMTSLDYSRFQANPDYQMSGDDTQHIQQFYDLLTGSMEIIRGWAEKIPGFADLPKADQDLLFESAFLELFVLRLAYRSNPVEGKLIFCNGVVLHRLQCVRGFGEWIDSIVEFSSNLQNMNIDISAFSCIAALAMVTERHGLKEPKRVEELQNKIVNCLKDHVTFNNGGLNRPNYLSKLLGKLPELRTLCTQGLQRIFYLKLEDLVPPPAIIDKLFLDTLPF
Chain of human RAR-related Orphan Receptor gamma (RORg), RORC (gene 6097) (P51449 whole entry, looked up, the tested form may be a part): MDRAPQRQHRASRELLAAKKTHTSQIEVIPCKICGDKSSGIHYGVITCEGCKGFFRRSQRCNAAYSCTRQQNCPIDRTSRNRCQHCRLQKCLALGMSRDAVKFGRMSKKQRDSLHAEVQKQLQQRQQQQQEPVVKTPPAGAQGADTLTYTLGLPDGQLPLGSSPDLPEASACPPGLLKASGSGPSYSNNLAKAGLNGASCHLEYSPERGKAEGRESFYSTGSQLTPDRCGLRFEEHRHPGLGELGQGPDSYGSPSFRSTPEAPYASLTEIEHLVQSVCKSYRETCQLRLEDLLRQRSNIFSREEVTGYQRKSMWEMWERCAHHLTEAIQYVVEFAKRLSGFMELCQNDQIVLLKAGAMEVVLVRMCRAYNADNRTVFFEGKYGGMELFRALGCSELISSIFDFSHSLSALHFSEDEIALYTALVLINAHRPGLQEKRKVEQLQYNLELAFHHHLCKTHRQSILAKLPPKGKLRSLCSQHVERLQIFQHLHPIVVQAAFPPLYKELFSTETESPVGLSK
Chain of Bile acid receptor (Homo sapiens) (Q96RI1 whole entry, looked up): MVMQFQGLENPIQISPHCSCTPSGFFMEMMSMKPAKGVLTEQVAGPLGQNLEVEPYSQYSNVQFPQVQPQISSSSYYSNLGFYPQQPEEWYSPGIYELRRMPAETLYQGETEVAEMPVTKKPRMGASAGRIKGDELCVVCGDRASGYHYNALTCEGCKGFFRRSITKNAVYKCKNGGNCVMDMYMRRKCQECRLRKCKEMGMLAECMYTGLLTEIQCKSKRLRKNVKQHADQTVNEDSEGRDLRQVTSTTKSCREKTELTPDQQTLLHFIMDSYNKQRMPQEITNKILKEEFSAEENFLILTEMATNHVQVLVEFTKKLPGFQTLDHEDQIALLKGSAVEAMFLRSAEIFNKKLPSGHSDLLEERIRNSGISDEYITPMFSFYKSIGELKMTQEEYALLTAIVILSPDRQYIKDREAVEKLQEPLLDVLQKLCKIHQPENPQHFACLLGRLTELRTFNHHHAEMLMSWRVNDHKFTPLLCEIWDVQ
Chain of Retinoic acid receptor alpha (Homo sapiens) (P10276 whole entry, looked up): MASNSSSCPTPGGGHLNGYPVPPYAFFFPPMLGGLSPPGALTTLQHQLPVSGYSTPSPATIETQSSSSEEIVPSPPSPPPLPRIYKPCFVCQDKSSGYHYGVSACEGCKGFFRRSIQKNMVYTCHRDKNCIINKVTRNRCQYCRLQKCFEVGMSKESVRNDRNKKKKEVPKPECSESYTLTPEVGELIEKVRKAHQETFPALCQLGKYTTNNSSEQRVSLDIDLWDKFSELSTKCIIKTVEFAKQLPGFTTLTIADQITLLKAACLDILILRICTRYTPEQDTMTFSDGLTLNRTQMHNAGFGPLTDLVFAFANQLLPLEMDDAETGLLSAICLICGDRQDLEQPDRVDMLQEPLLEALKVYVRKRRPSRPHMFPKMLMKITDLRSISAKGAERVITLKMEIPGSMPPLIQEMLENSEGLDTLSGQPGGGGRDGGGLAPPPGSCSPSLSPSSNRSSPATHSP

Turning to `O=C(NCNC(=O)NC1C(=O)NC(=O)N1CO)NC1C(=O)NC(=O)N1CO` (configuration not stated), the outcome in [1], in assay [2], in assay [3], in assay [4], in assay [5] and in assay [6] was inactive. For the same molecule, the molecule was classed as inactive in assay [7].

On to `[Cl][Sb]([Cl])[Cl]`, for which the molecule was classed as inactive in assay [1], in [8], in assay [9], in assay [4], in [5] and in assay [6]. Also, the outcome in assay [10] and in assay [11] was inactive.

For `C=C(Cl)Cl`, the call in assay [1], in [8], in assay [12], in assay [9], in assay [13] and in [4] was inactive. The outcome in [14], in assay [6] and in [15] was inactive.

Usually AC50 stands for the midpoint of the concentration-response curve, whichever way the signal moves. For `Cc1ccc(N(SC(F)(Cl)Cl)S(=O)(=O)N(C)C)cc1`, the molecule was called inactive in [1], in assay [2], in assay [9], in assay [13], in assay [16] and in assay [4]. Further, the result in [14], in [17], in [10] and in assay [11] was inactive. In addition, the AC50 in assay [3] is 11.1 µM (active); in [15], 38.7 µM (active).

In the case of `c1ccc(P(c2ccccc2)c2ccccc2)cc1`, the molecule was classed as inactive in [3], in assay [8], in assay [12] and in assay [4]. Moreover, the AC50 in assay [14] was 6.89 µM (active).

Consider `CCCCCCCCCCCCCCCC[N+](C)(C)C`, for which the outcome in [8], in assay [9], in assay [13], in [4], in assay [5] and in assay [6] was inactive. Also, the molecule was classed as inactive in assay [7] and in assay [17]. Besides, the AC50 is 49.2 µM (active) in assay [18] and 36.9 µM (active) in [15].

`O=C(O)CCl`: the call in assay [1], in assay [19], in assay [5] and in assay [6] was inactive.

With `O=C(O)C(Br)Br`, the molecule was classed as inactive in [2], in [19], in [12], in assay [16], in assay [6] and in assay [7]. Moreover, the molecule was classed as inactive in assay [20].
